Screening data deposited in PubChem by several laboratories.
Compounds with a hit are over-represented: about 2.8% of the library has one in this group of screens.
NCF1 inh: p47phox (human) inhibition | 0.53% of 220,000 active | p47phox/p22phox peptide binding, fluorescence polarization, 2 h | P14598 | inhibition, % at 24.7 µM;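 active = inhibition above about 30%, limit read from the data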;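 note: 0% = p47phox with labelled peptide and 100% = labelled peptide alone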
Target sequence (P14598 whole entry, looked up): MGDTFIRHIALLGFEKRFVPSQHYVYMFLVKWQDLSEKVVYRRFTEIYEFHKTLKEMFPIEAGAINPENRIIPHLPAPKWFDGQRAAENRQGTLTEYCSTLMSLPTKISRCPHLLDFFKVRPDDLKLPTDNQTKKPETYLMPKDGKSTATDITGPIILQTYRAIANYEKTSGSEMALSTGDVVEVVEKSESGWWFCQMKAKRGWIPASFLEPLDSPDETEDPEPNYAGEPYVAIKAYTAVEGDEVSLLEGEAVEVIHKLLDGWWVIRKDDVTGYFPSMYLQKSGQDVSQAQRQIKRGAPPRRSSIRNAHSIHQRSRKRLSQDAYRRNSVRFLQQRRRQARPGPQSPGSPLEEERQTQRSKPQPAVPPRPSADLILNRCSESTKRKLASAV
HSV replic up: increases HSV replication in cells | maximum fold increase | AID 1956 | HSV replication augmentation in cells, fold increase | 0.005% of 220,000 active; in the data active = maximum fold increase above about 1.5; tested in PC3 cells
Wee1 stabilizer: human Wee1 degradation inhibition, primary screen; P30291; 1.2% of 220,000 active; HeLa Luc-Wee1K328M stability, luciferase luminescence; 100% = proteasome inhibitor MG132 effect; reporter increase, % at 5 µM;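 active = activation above the mean of all tested compounds plus 3 SD, set per screening run, cut at about 8.8% in these data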;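 note: cells exposed to compound for 20 h before luminescence read; 0% = DMSO alone and 100% = MG132 at 30 µM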
EP2 modulator: modulators of human EP2 prostaglandin E2 receptor; P43116; EP2-expressing cells, cAMP HTRF FRET, PGE2 co-stimulation; induction, % at 25 µM; 0.83% of 260,000 active; AID 940;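 active = compounds whose cAMP rise, as percent of the full-agonist control response, exceeds 60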;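 note: rat C6 glioma line stably carrying human EP2 under a CMV promoter; the protocol text gives 20 µM as final concentration; 100% = response of wells given 1 µM PGE2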
Furin inhibitor: inhibitors of human furin | P09958 | purified furin, fluorogenic substrate cleavage | inhibition, % at 20 µM or 30 µM | 0.061% of 220,000 active | AID 463115; in the data active = inhibition above about 25%
PGE2 EP2 inh: inhibitors of human EP2 prostaglandin E2 receptor; C6 glioma cells expressing human EP2, cAMP TR-FRET; cells stimulated with saturating PGE2; P43116; 0.52% of 260,000 active; inhibition, % at 25 µM;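 active = percent inhibition above 40 after rounding to a whole number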;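 note: rat C6 glioma host cells with rolipram phosphodiesterase inhibitor present; the protocol text gives 20 µM as final concentration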
Wee1 degr conf: human Wee1 degradation inhibition, confirmation | activation, % at 5 µM | HeLa Luc-Wee1K328M degradation, luminescence; vehicle 0%, proteasome-blocked wells 100% | shares compounds with Wee1 stabilizer | 4% of 1,100 active | AID 1410; in the data active = activation above about 8.9%
An asterisk follows results filed as active; i = inactive; x = no result shown.

SMILES | NCF1 inh | HSV replic up | Wee1 stabilizer | EP2 modulator | Furin inhibitor | PGE2 EP2 inh | Wee1 degr conf
Cc1cc(C)c2cc(C#N)c(SCC(=O)N3CCC(C)CC3)nc2c1 | x | x | x | 25 | x | 7 | x
CC1CC(C)CN(C(=O)Nc2ccccc2F)C1 (centres undefined) | -13 | i | 19* | 22 | -12 | 8 | 1
Nc1ccc(C2=Nc3cccc4cccc(c34)N2)cc1 | 15 | x | 2 | -15 | -12 | 7 | x
O=C(COC(=O)c1cc(=O)c2ccccc2o1)NC1CCCCC1 | -1 | i | 17* | 8 | -7 | 5 | 3
CCC(c1nnnn1CC1CCCO1)N(Cc1cc2cccc(C)c2[nH]c1=O)C1CCCC1 (centres undefined) | x | x | x | 20 | x | 6 | x
Cc1ccc(C(=O)N(CC(=O)NC2CCCC2)c2cccc(Cl)c2)s1 | x | x | x | -2 | x | 24 | x
COCCNC(=O)C(=O)Nc1nccs1 | x | x | x | -9 | x | 13 | x
Cc1cc(-c2cn[nH]c2C2CCCN(C(=O)c3ccc4c(c3)OCCO4)C2)on1 (centres undefined) | x | x | x | 17 | x | x | x
N#Cc1cc2cc3c(cc2nc1SCC(=O)Nc1ccccc1Br)OCCO3 | x | x | x | 12 | x | 16 | x
Cc1ccc2cc(C#N)c(SCC(=O)Nc3cc(Cl)ccc3Cl)nc2c1 | x | x | x | 12 | x | 10 | x
COc1ccc(CNC(=O)c2c(O)c3cccc4c3n(c2=O)CCC4)cc1 | -2 | i | 2 | 20 | -14 | 20 | x
CCn1ncc(Br)c1C(=O)Nc1ccc2c(c1)OCCO2 | -5 | i | -1 | -5 | -23 | 9 | x
CCOC(=O)c1ccccc1NC(=S)N1CC(C)CC(C)C1 (centres undefined) | -4 | x | 15* | 35 | 3 | 11 | 2
CCOc1ccc(NC(=O)C2C3CC/C=C\CCC32)cc1 (centres undefined) | -1 | i | 11* | -40 | -8 | 4 | 0
CCn1c(SCC(=O)N2CCc3ccccc32)nnc1C(C)C | x | x | x | -7 | x | 23 | x
N#CC1=C(S)N(c2ccc(F)cc2)C2(CCCCC2)NC1=O | -11 | i | -1 | 8 | -20 | 6 | x
O=C(NC(=S)Nc1ccc2c(c1)OCCO2)c1cccc2ccccc12 | -9 | i | 12* | -3 | -22 | 6 | 0
Cc1ccc(NC(=O)c2noc3c2CCCCC3)cc1C | -4 | x | 13* | 11 | -17 | x | 1
COc1ccc(CNC(=O)COc2ccc(C(=O)c3ccc(F)cc3)cc2)cc1 | -11 | i | -1 | -93 | -12 | 8 | x
COc1cccc(CNCc2cccnc2)c1OCc1ccccc1 | -3 | i | 13* | 7 | -20 | 16 | -1
CC(=O)OC1CC[C@@]2(C)C(CCC3C2CC(=O)[C@@]2(C)C3CC3CC(C)=CC(=O)C32)C1 (some centres undefined) | -9 | i | -4 | 54 | -20 | 6 | x
CNS(=O)(=O)c1cccc(C(=O)OCC(=O)Nc2ccc(Cl)cn2)c1 | -17 | i | 12* | -23 | -1 | 5 | 1
CCc1cc2cc(C)cc(C)c2nc1SCC(=O)Nc1cc(C)on1 | -8 | i | 11* | 17 | -22 | 11 | 0
COc1ccccc1-c1ccc(SCc2ccccc2F)nn1 | -5 | i | 13* | 38 | -13 | 4 | 14*
c1cnc2c(OCc3cn4cccnc4n3)cccc2c1 | -8 | i | 2 | 3 | -20 | 8 | x
SMILES | NCF1 inh | HSV replic up | Wee1 stabilizer | EP2 modulator | Furin inhibitor | PGE2 EP2 inh | Wee1 degr conf
CC(=O)Nc1ccc(S(=O)(=O)Nc2nc3cc4c(cc3nc2Cl)OCCO4)cc1 | 4 | i | 11* | 27 | -29 | 15 | 5
CN(C)c1ccc(P(=O)(OC2CCCCC2)C(O)c2cccnc2)cc1 (centres undefined) | 9 | i | 12* | 27 | -23 | 10 | 4
C/C(CC(=O)Nc1ccc2c(c1)OCO2)=N\NC(=O)c1ccccc1N | -2 | i | 12* | -9 | -10 | 2 | -1
Cc1ccc2[nH]c(C(=O)NN=C3CCCCC3)c(-c3ccccc3)c2c1 | -10 | i | 16* | 55 | -23 | 8 | 4
COc1cc(C2C(C#N)=C(N)OC3=C2C(=O)CCC3)ccc1OCC(=O)Nc1ccccc1C (centres undefined) | x | x | x | 6 | x | 9 | x
CC(C(=O)N1CCn2c(nnc2C2CC2)C1)n1nc2ccccc2n1 (centres undefined) | x | x | x | -8 | x | x | x
O=C1N=C(N2CCOCC2)S/C1=C\c1ccccc1OS(=O)(=O)c1ccccc1 | 0 | i | -3 | -6 | -14 | 6 | x
COC(=O)CC1C(=O)NCCN1C(=O)CSc1nc2ccccc2o1 (centres undefined) | 0 | i | 12* | -15 | -9 | 10 | -1
O=C(Nc1ccc(N2CCCCC2)cc1)c1ccc(F)cc1 | -18 | i | 11* | 5 | -22 | 23 | 2
COc1ccc(Cl)cc1NC(=O)CSc1n[nH]c(-c2cccc(Br)c2)n1 | x | x | x | -1 | x | 10 | x
O=C(Cn1cnc2scc(-c3ccc(Cl)cc3)c2c1=O)N1CCCCC1 | x | x | x | -78 | x | 7 | x
Cc1ccc2nc(NC(=O)COC(=O)c3ccco3)sc2c1 | -16 | i | 11* | -5 | -10 | 5 | 7
CCCCOC(=O)c1ccccc1N1C(=O)C2C3CCC(C3)C2C1=O (centres undefined) | 2 | i | 12* | 28 | -18 | 4 | -2
CN(C)S(=O)(=O)c1cccc(NC(=O)CNCC2CCCCC2)c1 | -1 | i | 12* | -43 | -17 | 2 | 1
O=C(Cn1cnc2ccccc2c1=O)Nc1ccc2c(c1)OCCO2 | -3 | i | 11* | -18 | -21 | 7 | 6
CCC(=O)N1CC2(c3ccccc3)CN(C(=O)CC)CC(c3ccccc3)(C1)C2=O | -2 | i | 12* | -10 | -13 | 5 | 0
Cc1ccc(/C=C/C(=O)OCc2nc(N)nc(Nc3ccccc3C)n2)o1 | -9 | i | 13* | -53 | -17 | 13 | -2
COc1ccc(-c2noc(CSc3nc(-c4ccccc4)cc(=O)[nH]3)n2)cc1OC | 14 | i | 14* | 18 | -24 | -4 | 0
Cc1ccc(CN(Cc2cc3cccc(C)c3[nH]c2=O)Cc2nnnn2CC2CCCO2)cc1 (centres undefined) | x | x | x | 22 | x | 11 | x
CC(=O)Nc1ccc(C(=O)c2ccccc2)cc1 | -12 | i | -4 | 0 | -7 | 5 | x
O=C(NC1CCC(c2ccccc2)CC1)c1cccs1 (centres undefined) | x | x | x | -65 | x | 6 | x
Cc1nc2c(C)cccc2cc1C(=O)NCCCc1ccccn1 | x | x | x | -40 | x | 7 | x
CC(=O)Nc1ccc(NC(=O)CCSc2nc(-c3ccco3)cc(C(F)(F)F)n2)cc1 | x | x | x | -83 | x | 12 | x
CC(C)c1ccc2[nH]c(O)c(N=NC(=O)c3cccc(S(=O)(=O)Nc4ccccc4Cl)c3)c2c1 | -6 | i | 20* | 0 | -9 | 6 | 0
